# Experimental data taken from PubChem BioAssay.
# Results filed as inconclusive are left out. The source made the active and inactive calls.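 Rule for the calls, unless noted: active = viability increase at or above a cutoff of the median across tested compounds plus 3 SD (cut at about 8.5% in these data, passing the limit was not always enough); inconclusive = some gains above the cutoff, reason not given; inactive = the rest.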
# Legend:
# [1] = Her2 expression decrease, cell viability multiplex – SKBR3 breast tumor cells, AlphaScreen, ATP viability, primary screen (AID 461;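 active = Her2 level under about 52% in both replicate screens, with viability over 70% of control, limit read from the data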;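 for Her2 level: lower value means less Her2 protein in the cells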;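 for viability: percent of carrier control wells set as 100% viability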); details: SKBR3 Her2 protein level, 18-24 h, measured here: SKBR3 viability, ATP luminescence, at 10 µM
# [2] = molecular target: Receptor tyrosine-protein kinase erbB-2 (Homo sapiens) (UniProt P04626); assay: as above; details: 18-24 h, at 10 µM, stronger effect = lower value
# Sequence of Receptor tyrosine-protein kinase erbB-2 (Homo sapiens) (P04626 whole entry, looked up): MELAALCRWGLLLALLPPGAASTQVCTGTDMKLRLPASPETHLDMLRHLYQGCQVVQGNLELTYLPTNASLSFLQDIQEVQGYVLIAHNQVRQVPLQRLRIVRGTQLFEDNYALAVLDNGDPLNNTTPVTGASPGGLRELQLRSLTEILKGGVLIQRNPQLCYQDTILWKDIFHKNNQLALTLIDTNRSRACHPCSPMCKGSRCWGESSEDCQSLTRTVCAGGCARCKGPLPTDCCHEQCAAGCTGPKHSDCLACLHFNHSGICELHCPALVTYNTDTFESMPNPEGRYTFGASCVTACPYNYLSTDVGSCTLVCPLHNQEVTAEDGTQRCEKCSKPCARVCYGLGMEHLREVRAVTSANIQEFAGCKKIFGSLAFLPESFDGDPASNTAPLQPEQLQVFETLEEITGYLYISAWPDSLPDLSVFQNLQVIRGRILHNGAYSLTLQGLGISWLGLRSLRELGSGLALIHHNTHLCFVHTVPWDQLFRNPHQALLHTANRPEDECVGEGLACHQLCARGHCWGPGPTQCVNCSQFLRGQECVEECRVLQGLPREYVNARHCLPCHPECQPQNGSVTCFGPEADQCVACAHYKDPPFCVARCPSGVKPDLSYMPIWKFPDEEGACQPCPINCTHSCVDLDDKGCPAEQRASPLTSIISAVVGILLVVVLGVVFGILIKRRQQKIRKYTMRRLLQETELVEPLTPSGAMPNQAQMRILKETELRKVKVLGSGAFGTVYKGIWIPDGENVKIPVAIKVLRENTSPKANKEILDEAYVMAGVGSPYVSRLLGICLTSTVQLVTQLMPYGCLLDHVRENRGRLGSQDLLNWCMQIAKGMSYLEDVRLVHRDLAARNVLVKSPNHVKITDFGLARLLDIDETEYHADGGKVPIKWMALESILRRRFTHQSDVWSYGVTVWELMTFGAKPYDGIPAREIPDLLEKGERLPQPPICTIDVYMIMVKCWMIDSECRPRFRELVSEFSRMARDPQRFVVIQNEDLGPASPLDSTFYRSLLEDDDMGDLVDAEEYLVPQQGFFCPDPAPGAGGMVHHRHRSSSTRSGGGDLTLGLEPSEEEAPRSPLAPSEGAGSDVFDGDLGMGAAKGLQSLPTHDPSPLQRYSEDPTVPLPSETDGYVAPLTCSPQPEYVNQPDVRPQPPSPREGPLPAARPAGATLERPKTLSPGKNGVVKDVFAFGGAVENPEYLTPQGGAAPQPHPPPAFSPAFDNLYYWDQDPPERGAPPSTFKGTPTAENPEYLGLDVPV
# [3] = reduced viability of SK-BR-3 breast cancer cells – cell-based, 24 h, human, pilot screen (AID 572;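 active = viability at or below 10% of carrier control in both of two separate runs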;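 note: compound exposure lasted between 18 and 24 h rather than exactly 24 h; 100% = carrier-treated control wells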); details: SK-BR-3 viability, CellTiter-Glo luminescence, at 10 µM, stronger effect = lower value
# [4] = HUVEC growth inhibition – cell-based, human, primary screen (AID 575;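 active = viability at or below 30% in both replicate assays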;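 note: 100% = median of untreated cell wells with 0.1% DMSO on each plate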); details: HUVEC proliferation, CellTiter-Glo luminescence, 72 h; at 10 µM; stronger effect = lower value
# [5] = H69AR cell proliferation blockers – human, duplicate replicates, primary screen (AID 580;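 active = viability at or under a set limit in both replicates, limit being median viability minus 3 SD, cut at about 48% in these data, passing the limit was not always enough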;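 note: 100% = mean luminescence of untreated wells and 0% = no signal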); details: H69AR lung tumor cells viability, ATP luminescence, 72 h; at 10 µM; stronger effect = lower value
# [6] = MRP1 drug-resistance reversers in H69AR cells – cell-based, doxorubicin co-treatment, pilot screen (AID 601;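 active = viability loss from added drug above about 55%, and viability with drug at most 40%, in both replicates, limit read from the data, passing the limit was not always enough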); details: CellTiter-Glo, 72 h, at 10 µM; for differential viability (reversal): stronger effect = higher value
# [7] = yeast transport mutant growth inhibition pilot in 384-well plates, post-Golgi transport modulator project (AID 636; in the data active = inhibition above about 31%); details: absorbance 615 nm, about 18 h, stronger effect = higher value
# [8] = growth suppression of yeast trafficking mutant, preliminary HTS, modulators of trafficking downstream of Golgi apparatus project, 1536-format plate, OD 615 nm (AID 637; in the data active = inhibition above about 30%); details: yeast transport mutant growth, absorbance 615 nm, 18 h; stronger effect = higher value
# [9] = S. cerevisiae growth inhibition in permissive medium (OD615), pilot counter-assay for S. cerevisiae lifespan shortening project, permissive growth control (AID 705;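 active = growth inhibition above 25% in both replicates, a cutoff set 3 SD above the mean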); details: OD615, 24 h, at 10 µM, stronger effect = higher value
# [10] = S. cerevisiae growth inhibition in restrictive medium, OD615, pilot screen, restrictive growth control, yeast lifespan reduction project (AID 706;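 active = growth inhibition above a set limit, 3 SD over mean compound inhibition, in both replicates, cut at about 43% in these data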;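 note: modified DeaD lifespan yeast strain shifted to restrictive glucose medium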); details: OD615, 48 h, at 10 µM, stronger effect = higher value
# [11] = doxorubicin toxicity protection in MRP-1 cells – H69AR cells, CellTiter-Glo, duplicate, MRP-1 activator project, pilot screen (AID 807); details: H69AR viability with doxorubicin, CellTiter-Glo luminescence; at 10 µM; stronger effect = higher value;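 note: compound pretreatment 18-22 h then 72 h combined with doxorubicin; 0% = doxorubicin alone and 100% = vehicle without doxorubicin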
# [12] = viability of HCT116 without oncogenic beta-catenin – human colon tumor cells, pilot screen (AID 823;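 active = cell viability at or below a set limit in both duplicate runs, the limit being the all-compound median minus 4 SD, cut at about 23% in these data, passing the limit was not always enough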;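 note: 0% = wells killed by 20 µM Hyamine and 100% = untreated DMSO cell wells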); details: HCT116 beta-catenin knockout viability, CellTiter-Glo, 60 h; at 10 µM; stronger effect = lower value
# [13] = viability of PTEN-null HCT116 cells – cell-based, HCT116 clonal line, CellTiter-Glo, pilot screen (AID 824;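 active = viability at or below 27.92% in each of two runs, the all-compound median minus 4 SD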;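 note: 0% = 20 µM Hyamine control and 100% = vehicle cell control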); details: HCT116 PTEN-deleted viability, 60 h, at 10 µM, stronger effect = lower value
# [14] = RAM pathway blockade in budding yeast – dse1pr::URA3 reporter, 5-FOA selection, pilot screen (AID 869;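 active = inhibition over a set limit, the all-compound mean plus 3 SD, in both replicate runs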;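 note: 0% = DMSO wells with no growth and 100% = 10 µM 1-NA-PP1 with full growth; RAM network block rescues cells from 5-FOA so hits raise OD615 growth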); details: S. cerevisiae dse1pr::URA3 5-FOA growth, OD615, 2 d; at 10 µM; stronger effect = higher value; strain carries analog-sensitive mutant Cbk1 kinase
# [15] = RAM signaling pathway blockade in yeast – S. cerevisiae, Pdr1DBD-CYC8 efflux-inhibited sensitized strain, primary screen (AID 1298;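 active = RAM network inhibition above 8.4% in each of two replicates, 3 SD over the compound average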;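 note: 0% = DMSO untreated cells without growth and 100% = 10 µM 1-NA-PP1 full growth; higher means more yeast growth rescued from 5-FOA killing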); details: S. cerevisiae cbk1-as DSE1-URA3 strain, 5-FOA growth OD615, 2 d; at 50 µM; stronger effect = higher value
# [16] = H69AR cells + 2 uM doxorubicin, measured here: viability with 2 uM doxorubicin, stronger effect = lower value
# [17] = H69AR cells, compound alone cytotoxicity
Compound,viability [1],Her2 level [2],viability [3],viability [4],viability [5],differential viability (reversal) ([6]; H69AR cells + 2 uM doxorubicin),"viability [6, 16]","viability [6, 17]",inhibition [7],inhibition [8],growth inhibition [9],growth inhibition [10],viability increase [11],viability [12],viability [13],inhibition [14],RAM network inhibition [15]
Cc1ccccc1NC(=O)C1CCCN(S(=O)(=O)c2cccc3cccnc23)C1 (stereo not given),90.5%,96.5% (inactive),90.5% (inactive),94.6% (inactive),93.2% (inactive),0.99% (inactive),92.2%,93.2%,-1.73% (inactive),-5.25% (inactive),-13.1% (inactive),-16.6% (inactive),-2.23% (inactive),82.1% (inactive),81.2% (inactive),3.01% (inactive),1.93% (inactive)
CCN(CC)c1ccc(NC(=O)c2nc3nc(C)cc(C(F)F)n3n2)cc1,122%,102% (inactive),122% (inactive),81.6% (inactive),84.4% (inactive),6.97% (inactive),77.4%,84.4%,-3.6% (inactive),6.72% (inactive),-8.26% (inactive),-10.5% (inactive),0.23% (inactive),95.2% (inactive),88% (inactive),0.83% (inactive),1.16% (inactive)
Cc1cccc(C2CC(c3ccccc3)Nc3nc(N)nn32)c1 (stereo not given),92%,94.5% (inactive),92% (inactive),92.7% (inactive),108% (inactive),8.54% (inactive),99.5%,108%,-4.13% (inactive),1.15% (inactive),1.73% (inactive),3.52% (inactive),-0.5% (inactive),99.8% (inactive),88.2% (inactive),-0.64% (inactive),0.21% (inactive)
CC1CCN(C(=O)Cn2cc3c(n2)CCCC3)CC1,97%,116% (inactive),97% (inactive),97.1% (inactive),96.4% (inactive),-4.43% (inactive),101%,96.4%,6.67% (inactive),-4.5% (inactive),-7.6% (inactive),-2.46% (inactive),0.91% (inactive),100% (inactive),99.9% (inactive),0.615% (inactive),3.48% (inactive)
CCc1cccc(NC(=O)Cn2cc3c(n2)CCCC3)c1,105%,95.5% (inactive),105% (inactive),89.8% (inactive),94.8% (inactive),4.52% (inactive),90.3%,94.8%,-4.53% (inactive),-3.11% (inactive),-17.8% (inactive),-2.27% (inactive),-1.41% (inactive),96.6% (inactive),97.2% (inactive),1.69% (inactive),0.42% (inactive)
Cc1ccc(C)c2[nH]c(=O)c(CCNC(=O)CC(C)(C)C)cc12,88%,105% (inactive),88% (inactive),103% (inactive),90.9% (inactive),21.2% (inactive),69.7%,90.9%,-4.27% (inactive),-4.5% (inactive),-4.09% (inactive),-11.6% (inactive),1.59% (inactive),104% (inactive),92.6% (inactive),1.04% (inactive),4.85% (inactive)
CC1CC(NC(=O)c2cnc3n(c2=O)CCS3)CC(C)(C)C1 (stereo not given),83.5%,108% (inactive),83.5% (inactive),85.8% (inactive),91.7% (inactive),6.09% (inactive),85.6%,91.7%,-4.13% (inactive),-3% (inactive),-8.98% (inactive),-8.4% (inactive),-0.41% (inactive),99% (inactive),90% (inactive),0.545% (inactive),0.68% (inactive)
O=C(NCc1ccc(F)cc1)c1cc2ccccn2n1,84%,98.5% (inactive),84% (inactive),99% (inactive),98.2% (inactive),17.5% (inactive),80.6%,98.2%,-2.95% (inactive),4.5% (inactive),1.54% (inactive),3.24% (inactive),-0.54% (inactive),99% (inactive),89.8% (inactive),0.47% (inactive),1.1% (inactive)
COc1ccc(S(=O)(=O)Cc2ccc(C(=O)NCCc3ccc(S(N)(=O)=O)cc3)o2)cc1,94.5%,114% (inactive),94.5% (inactive),91.6% (inactive),91.7% (inactive),12.1% (inactive),79.6%,91.7%,-4.13% (inactive),-2.67% (inactive),-0.09% (inactive),-4.47% (inactive),0.71% (inactive),102% (inactive),99.1% (inactive),0.71% (inactive),0.1% (inactive)
CCN(CC)C(=O)COc1ccc2oc(C)c(C(=O)OC(C)C)c2c1,83%,104% (inactive),83% (inactive),91.4% (inactive),74.1% (inactive),-4.69% (inactive),78.8%,74.1%,-1.69% (inactive),-6% (inactive),-11.4% (inactive),-9.19% (inactive),-6.09% (inactive),84.2% (inactive),84.8% (inactive),1.08% (inactive),7.42% (inactive)
